In all, about 140,000 sequences were measured (“enrichment ratio after two sorts for PhoP signalling”: median about 0, highest 2% from about 11 on). For the sample, the highest values were picked, then their nearest neighbours and some sequences at random.

The chains are these.
B1: PhoQ; a variant is named by its letters at X, in order, P23837 (parent)
chain: MKKLLRLFFPLSLRVRFLLATAAVVLVLSLAYGMVALIGYSVSFDKTTFRLLRGESNLFYTLAKWENNKLHVELPENIDKQSPTMTLIYDENGQLLWAQRDVPWLMKMIQPDWLKSNGFHEIEADVNDTSLLLSGDHSIQQQLQEVREDDDDAEMTHSVAVNVYPATSRMPKLTIVVVDTIPVELKSSYMVWSWFIYVLSANLLLVIPLLWVAAWWSLRPIEALAKEVRELEEHNRELLNPATTRELTSLVRNLNRLLKSERERYDKYRTTLTDLTHSLKTPLXXLQXXLRSLRSEKMSVSDAEPVMLEQISRISQQIGYYLHRASMRGGTLLSRELHPVAPLLDNLTSALNKVYQRKGVNISLDISPEISFVGEQNDFVEVMGNVLDNACKYCLEFVEISARQTDEHLYIVVEDDGPGIPLSKREVIFDRGQRVDTLRPGQGVGLAVAREITEQYEGKIVAGESMLGGARMEVIFGRQHSAPKDE

The assay covers variants of B1. Kind of assay: enrichment ratio after two sorts for PhoP signalling (ratio (wild type AVST 3.29)); higher = more functional. The note with it: with PhoP (E. coli).
On to VFHM, for which the enrichment ratio is at most 0.25.
For MSQP the value was at most 0.25; for KNYG, at most 0.25.
With HEVM the figure was 24.4.
For GYAL the value was at most 0.25; for SAVM, 4.22.
As for SCVM, the enrichment ratio amounted to 8.76.
For IQVM the value was at most 0.25.
With SQVM the figure was 19.6.
For SLVM the value was 2.29.
GLAL: the enrichment ratio worked out at 12.9.
With HEGM the figure was at most 0.25.
For PLAL the value was at most 0.25; for SEVM, 18.7.
For HEVA the value was at most 0.25; for LWIF, at most 0.25; for NFST, at most 0.25.
Turning to PYQI, the enrichment ratio was at most 0.25.
With GTRE the figure was at most 0.25; with SHDG, 1.66; with KYVM, at most 0.25.
For MTVA the value was at most 0.25.
With MEVM the figure was 12.9; with NEVM, 7.03; with GNVM, 22.8.
As for ITVM, the enrichment ratio is at most 0.25.
For the variant STVM, the enrichment ratio stood at 16.3.
As to MTVM, the enrichment ratio stood at 12.8.
For LNVM the value was at most 0.25; for MTPM, at most 0.25; for GIVM, 3.78.
For MAVM the value was at most 0.25; for WVID, at most 0.25.
For KGWL the value was at most 0.25; for GFAY, at most 0.25; for QNPQ, at most 0.25.
As for VYSV, the enrichment ratio was at most 0.25.
As to IADP, the enrichment ratio is at most 0.25.
For TERG the value was at most 0.25.
EIGI: the enrichment ratio is at most 0.25.
With GDSM the figure was 2.79.
Turning to GLCK, the enrichment ratio was at most 0.25.
In the case of GLTA, the enrichment ratio is at most 0.25.
For GLWM the value was at most 0.25.
On to GLTC, for which the enrichment ratio was at most 0.25.
For GLTI the value was 11.7.
In the case of GLSF, the enrichment ratio came out at 4.58.
For GLVM the value was 16.2.
Turning to GLSM, the enrichment ratio came out at 12.3.
Turning to RFTN, the enrichment ratio was at most 0.25.
For RWLE, the enrichment ratio was at most 0.25.
With LIDA the figure was at most 0.25; with LWYT, at most 0.25.
VRCA: the enrichment ratio was at most 0.25.
With SCQC the figure was at most 0.25.
With DMMN the figure was at most 0.25; with TMSQ, 13.5.
With TMSA the figure was 15.1; with TMMS, 14.5; with TMMW, at most 0.25.
Turning to MMSA, the enrichment ratio is at most 0.25.
Turning to DMSA, the enrichment ratio is at most 0.25.
For TMSR the value was at most 0.25; for KMMN, at most 0.25.
With TMMD the figure was at most 0.25; with TMGK, at most 0.25.
With TMMN the figure was 11.5; with FINQ, at most 0.25.
For the variant DCDV, the enrichment ratio was at most 0.25.
In the case of ECGF, the enrichment ratio was at most 0.25.
For EREC the value was at most 0.25.
Consider TNHL, for which the enrichment ratio was at most 0.25.
For WDRM the value was at most 0.25; for KETS, at most 0.25; for RLAR, at most 0.25.
On to DGIV, for which the enrichment ratio was at most 0.25.
With KMLV the figure was at most 0.25; with FDFL, at most 0.25; with TMSI, 14.2.
With TMSK the figure was at most 0.25; with TMMT, 22.9; with TMWT, at most 0.25.
Turning to TMMV, the enrichment ratio amounted to 4.75.
With TMVG the figure was at most 0.25; with TMGG, 15.7.
With TMWG the figure was at most 0.25; with DMSI, at most 0.25; with TMTG, 3.06.
For MMMT the value was at most 0.25; for TMMG, 23.4; for IFIA, at most 0.25.
In the case of IGQM, the enrichment ratio is at most 0.25.
With PWGS the figure was at most 0.25.
With AYGE the figure was at most 0.25; with THGQ, at most 0.25; with LATF, at most 0.25.
For VFAS the value was at most 0.25; for ESNS, at most 0.25; for PACG, at most 0.25.
Consider ITYK, for which the enrichment ratio was at most 0.25.
For HKVF the value was at most 0.25.
For KKSE, the enrichment ratio is at most 0.25.
For ILEH the value was at most 0.25.
On to TMWQ, for which the enrichment ratio was at most 0.25.
For DMQF the value was at most 0.25; for TMQF, 16.1.
As to TMWH, the enrichment ratio was at most 0.25.
With TMHP the figure was at most 0.25; with TMHQ, 15.4.
With MPHD the figure was at most 0.25.
Turning to PCPI, the enrichment ratio is at most 0.25.
With GGFW the figure was at most 0.25; with ESEG, at most 0.25.
Consider PDQD, for which the enrichment ratio was at most 0.25.
With VWER the figure was at most 0.25.
Take MRPD: the enrichment ratio is at most 0.25.
Turning to SKTA, the enrichment ratio turned out to be 0.276.
Take SKPL: the enrichment ratio was at most 0.25.
For SKMI the value was 4.44; for SKTI, 14.2.
For SKCK the value was at most 0.25.
SKMV: the enrichment ratio was 14.3.
For SKKL, the enrichment ratio is at most 0.25.
For SKCI the value was 16.6.
With SKCL the figure was 11.8; with SKTS, 3.33; with SKCS, 6.51.
With SKAV the figure was 4.49; with VFSR, at most 0.25; with FRTG, at most 0.25.
On to PMFK, for which the enrichment ratio is at most 0.25.
With FGSI the figure was at most 0.25.
With VKKE the figure was at most 0.25; with PRSV, at most 0.25; with SKCT, 14.2.
For SKMQ the value was 13.1; for SKCY, 16.7; for SKMT, 10.8.
As to SKCE, the enrichment ratio was found to be 5.46.
With SKAT the figure was 5.34; with SKHP, at most 0.25; with SKPY, at most 0.25.
With SKKI the figure was at most 0.25; with SKKQ, at most 0.25; with SKCA, 11.7.
Take SKPI: the enrichment ratio was at most 0.25.
Regarding DRIT, the enrichment ratio is at most 0.25.
With DNWQ, the enrichment ratio is at most 0.25.
MKCF: the enrichment ratio was at most 0.25.
With SKIV the figure was 4.99.
For SKFW the value was at most 0.25; for SKCF, 13.8.
For SKHF the value was at most 0.25.
On to SKCV, for which the enrichment ratio worked out at 12.3.
With IRSK the figure was at most 0.25; with GTMP, at most 0.25.

For the origin of these results see a collection of fitness landscapes (doi:10.1126/science.1257360).
